Measured values as given in PubChem BioAssay (NCATS).
Results filed as inconclusive are left out. Active and inactive are the calls of the source. Unless noted, the call rests on the fitted dose curve; in most records, active means well fitted curve in the direction sought with a large enough effect; inconclusive means small, poorly fitted or top-dose-only effect, or another doubt; inactive means no such curve, though single readings can be large; an effect the other way counts as inactive or inconclusive.

Columns and labels:
[1] = Counterscreen for APE1 Inhibitors: Fluorescent Dye Displacement Validation Assay (AID 1707);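 further: plate controls were ThO with dsDNA and no compound for no effect and ThO without dsDNA for full effect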
How it was run: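 Endpoint fluorescence read at 480 nm excitation / 540 nm emission; DNA-binding compounds lower signal by displacing 250 nM Thiazole Orange from 50 nM dsDNA containing a tetrahydrofuran abasic site, Tris-HCl pH7.5 buffer with NaCl and MgCl2.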

[2] = molecular target: Endonuclease 4 (Escherichia coli (strain K12)) (UniProt P0A6C1); test: Counterscreen for APE1 Inhibitors: qHTS Validation Assay for Inhibitors of Endonuclease IV (AID 1708); further: on the % scale 0 is the no-effect control and ±100 the full control effect
How it was run: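 Incision of a double-stranded 50 nM TAMRA/BHQ-2 abasic substrate was followed kinetically (525/598 nm, reads every 60 s) after 15 min enzyme–compound preincubation with 2 nM EndoIV in pH 7.5 Tris buffer with MgCl2, DTT and Tween-20; concentration-response format.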

[3] = qHTS for differential inhibitors of proliferation of Plasmodium falciparum line 7G8 (AID 1815);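 further: parasite growth measured after three days of incubation; plate controls were vehicle wells for no effect and reference inhibitor wells for full effect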
[4] = qHTS for differential inhibitors of proliferation of Plasmodium falciparum line GB4 (AID 1816); details: Potency: Plasmodium falciparum GB4 proliferation inhibition;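 further: parasite growth measured after 72 h incubation; 0% = vehicle DMSO and -100% = reference inhibitor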
[5] = qHTS for differential inhibitors of proliferation of Plasmodium falciparum line 3D7 (AID 1876);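 further: parasite growth measured after three days of culture; 0% = vehicle wells and -100% = reference inhibitor wells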
[6] = qHTS for differential inhibitors of proliferation of Plasmodium falciparum line D10 (AID 1877);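 further: parasites grown with compound for 72 h before DNA staining; plate controls were vehicle wells for no effect and reference inhibitor wells for full effect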
[7] = qHTS for differential inhibitors of proliferation of Plasmodium falciparum line Dd2 (AID 1882); details: Potency: Plasmodium falciparum Dd2 proliferation inhibition;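 further: series mostly up to about 29 µM; plate controls were DMSO vehicle for no effect and 0.29 µM artemisinin for full effect; nearly all actives have a fitted effect of over 65% in size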
How it was run: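 SYBR Green DNA fluorescence (ex 485, em 535 nm) after overnight lysis quantifies parasite growth; compound exposure lasted 72 h at 37 C on infected red cells at 2.5% hematocrit, 0.3% parasitemia (final). Artemisinin 0.29 uM and vehicle wells define normalization.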

[8] = qHTS for differential inhibitors of proliferation of Plasmodium falciparum line W2 (AID 1883); details: Potency: Plasmodium falciparum W2 proliferation inhibition;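 further: parasites grown with compound for 72 h before lysis and staining; 0% = vehicle wells and -100% = control inhibitor wells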
[9] = qHTS for differential inhibitors of proliferation of Plasmodium falciparum line HB3 (AID 1886); details: Potency: Plasmodium falciparum HB3 proliferation inhibition;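 further: parasites grown with compound for 72 h before SYBR Green readout; plate controls were vehicle for no effect and reference inhibitor for full effect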
[10] = molecular target: ATP-dependent DNA helicase Q1 (Homo sapiens) (UniProt P46063); test: qHTS Validation Assay for Inhibitors of RecQ-Like Dna Helicase 1 (RECQ1) (AID 2353);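 further: plate controls were DMSO vehicle for no effect and enzyme-free control for full effect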
Chain of ATP-dependent DNA helicase Q1 (Homo sapiens) (P46063 whole entry, looked up): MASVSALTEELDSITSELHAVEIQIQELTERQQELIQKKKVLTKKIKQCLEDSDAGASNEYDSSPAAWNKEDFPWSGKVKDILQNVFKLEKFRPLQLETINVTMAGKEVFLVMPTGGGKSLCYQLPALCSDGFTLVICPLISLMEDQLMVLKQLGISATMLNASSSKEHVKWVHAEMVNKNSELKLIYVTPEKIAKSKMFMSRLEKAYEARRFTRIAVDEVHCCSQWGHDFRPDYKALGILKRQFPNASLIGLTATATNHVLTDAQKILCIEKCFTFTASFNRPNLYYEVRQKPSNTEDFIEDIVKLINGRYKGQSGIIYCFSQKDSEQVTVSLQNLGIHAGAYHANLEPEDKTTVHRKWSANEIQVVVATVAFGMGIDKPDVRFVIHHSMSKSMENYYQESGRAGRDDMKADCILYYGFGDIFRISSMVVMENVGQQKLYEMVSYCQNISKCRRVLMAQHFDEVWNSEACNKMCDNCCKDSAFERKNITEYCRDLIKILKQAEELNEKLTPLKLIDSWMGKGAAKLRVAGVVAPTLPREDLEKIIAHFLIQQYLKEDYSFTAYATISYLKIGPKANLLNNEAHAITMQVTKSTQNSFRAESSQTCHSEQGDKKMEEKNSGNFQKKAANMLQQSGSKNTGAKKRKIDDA
How it was run: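 RECQ1T1 50 nM; forked duplex (20 bp + 30-nt ss tails) 200 nM, ATP 2 mM final; pH 8.0, 2 mM MgCl2, 2.5 ug/ml poly(dI-dC); 15 min compound preincubation; discontinuous kinetic read over 2 h at RT.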

[11] = Validation screen for small molecules that induce DNA re-replication in MCF 10A normal breast cells (AID 463097); further: 0% is about no effect; nearly all actives have a fitted effect of over 60% in size
How it was run: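 Image-based qHTS: normal breast cells are incubated with compound for 48 hr, stained with Hoechst, and scanned for total nuclear fluorescence. Compounds raising the fraction of nuclei with elevated DNA content count as re-replication inducers.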

[12] = Quantitative high throughput screen for delayed death inhibitors of the malarial parasite plastid, 96 hour incubation (AID 488745);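 further: luciferase-expressing P. falciparum in erythrocytes at 2% hematocrit and 0.1% parasitemia; series mostly up to about 29 µM; on the % scale 0 is the no-effect control and ±100 the full control effect; nearly all actives have a fitted effect of over 70% in size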
How it was run: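 Readout is firefly luciferase luminescence from an integrated reporter in P. falciparum; lower signal marks inhibited growth. Cultures at 2% hematocrit and 0.1% parasitemia were treated with compound across two generations (96 h, 37 C, 5% CO2).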

[13] = molecular target: M-phase phosphoprotein 8 (Homo sapiens) (UniProt Q99549); test: qHTS Validation Assay for Inhibitors for MPP8 Chromodomain Interactions with Methylated Histone Tails (AID 488949);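 further: 50 nM MPP8 with 50 nM peptide preformed then compounds added for 30 min; AlphaScreen signal from MPP8 chromodomain bound to biotinylated H3K9me3 peptide; top concentration of the series differs between compounds; on the % scale 0 is the no-effect control and ±100 the full control effect; nearly all actives have a fitted effect of over 55% in size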
Chain of M-phase phosphoprotein 8 (Homo sapiens) (Q99549 whole entry, looked up): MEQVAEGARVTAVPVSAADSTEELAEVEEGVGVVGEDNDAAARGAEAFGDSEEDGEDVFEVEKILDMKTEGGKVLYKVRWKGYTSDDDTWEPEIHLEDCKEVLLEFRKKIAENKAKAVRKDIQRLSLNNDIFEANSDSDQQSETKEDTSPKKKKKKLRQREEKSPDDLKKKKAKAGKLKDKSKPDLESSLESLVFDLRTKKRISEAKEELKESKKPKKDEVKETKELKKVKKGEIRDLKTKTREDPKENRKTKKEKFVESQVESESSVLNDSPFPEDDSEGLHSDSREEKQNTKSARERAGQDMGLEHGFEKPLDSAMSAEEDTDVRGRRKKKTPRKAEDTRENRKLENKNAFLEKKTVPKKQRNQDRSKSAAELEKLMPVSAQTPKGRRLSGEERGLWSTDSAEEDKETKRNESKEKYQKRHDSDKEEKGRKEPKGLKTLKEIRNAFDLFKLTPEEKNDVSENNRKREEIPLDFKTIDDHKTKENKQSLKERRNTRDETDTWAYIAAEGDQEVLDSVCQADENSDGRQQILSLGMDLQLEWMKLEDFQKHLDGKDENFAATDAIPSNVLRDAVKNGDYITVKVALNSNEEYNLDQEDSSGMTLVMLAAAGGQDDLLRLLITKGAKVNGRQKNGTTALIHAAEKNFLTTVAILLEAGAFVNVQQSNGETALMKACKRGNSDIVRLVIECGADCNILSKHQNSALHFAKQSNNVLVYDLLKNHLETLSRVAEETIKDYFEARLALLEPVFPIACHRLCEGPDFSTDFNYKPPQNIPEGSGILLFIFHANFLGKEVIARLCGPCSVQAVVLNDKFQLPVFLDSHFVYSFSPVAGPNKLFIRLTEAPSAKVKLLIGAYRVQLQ
How it was run: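 50 nM MPP8 + 50 nM b-H3K9me3 peptide, PBS pH 7.4/0.01% Tween-20, 30 min RT; + cpd 30 min RT; + AlphaScreen donor/Ni-chelate acceptor beads 10 ug/mL final, 30 min dark; luminescence read.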

[14] = molecular target: Thyrotropin receptor (Homo sapiens) (UniProt P16473); test: qHTS Assay for Antagonists of the Thyroid Stimulating Hormone Receptor (AID 488980); further: series mostly up to about 58 µM; 0% is about no effect
Chain of Thyrotropin receptor (Homo sapiens) (P16473 whole entry, looked up): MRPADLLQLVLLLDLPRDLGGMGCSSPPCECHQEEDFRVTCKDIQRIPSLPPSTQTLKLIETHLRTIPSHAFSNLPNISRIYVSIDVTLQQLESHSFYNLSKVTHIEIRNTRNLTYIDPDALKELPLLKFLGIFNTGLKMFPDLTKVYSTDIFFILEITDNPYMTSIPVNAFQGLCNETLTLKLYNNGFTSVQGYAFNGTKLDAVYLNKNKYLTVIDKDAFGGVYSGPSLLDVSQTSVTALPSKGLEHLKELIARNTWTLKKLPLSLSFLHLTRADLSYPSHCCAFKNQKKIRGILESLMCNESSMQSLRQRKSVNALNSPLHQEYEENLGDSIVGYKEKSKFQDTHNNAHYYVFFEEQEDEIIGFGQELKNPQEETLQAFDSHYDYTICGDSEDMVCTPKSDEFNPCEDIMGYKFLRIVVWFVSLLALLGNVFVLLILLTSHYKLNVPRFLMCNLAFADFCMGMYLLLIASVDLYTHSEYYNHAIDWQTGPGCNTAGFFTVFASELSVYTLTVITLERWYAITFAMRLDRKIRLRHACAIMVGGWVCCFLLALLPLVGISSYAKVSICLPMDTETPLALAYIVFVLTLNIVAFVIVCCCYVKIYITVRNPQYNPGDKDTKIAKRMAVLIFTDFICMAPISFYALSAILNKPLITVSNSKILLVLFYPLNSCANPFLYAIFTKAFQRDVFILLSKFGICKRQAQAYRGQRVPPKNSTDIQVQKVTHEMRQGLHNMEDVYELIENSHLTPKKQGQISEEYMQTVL
How it was run: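 Readout is cAMP by HTRF competition between cellular cAMP and cAMP-d2 for a cryptate-labelled antibody. Antagonism was assessed in TSHR-transfected HEK293 cells stimulated with 4 nM TSH (EC80, final) in the presence of RO 20-1724.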

[15] = molecular target: Thyrotropin-releasing hormone receptor (Homo sapiens) (UniProt P34981); test: qHTS for Small Molecule Agonists and Allosteric Enhancers of Human TRH Receptor: Validation Screen for Agonists (AID 493127;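 active means calcium activation more than 3 SD above the typical response in the agonist read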;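 further: intracellular calcium rise by fluo-8 fluorescence before TRH EC20 addition; 0% is about no effect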); details: TRH receptor agonist cell assay; at 2 µM; stronger effect = higher value
Chain of Thyrotropin-releasing hormone receptor (Homo sapiens) (P34981 whole entry, looked up): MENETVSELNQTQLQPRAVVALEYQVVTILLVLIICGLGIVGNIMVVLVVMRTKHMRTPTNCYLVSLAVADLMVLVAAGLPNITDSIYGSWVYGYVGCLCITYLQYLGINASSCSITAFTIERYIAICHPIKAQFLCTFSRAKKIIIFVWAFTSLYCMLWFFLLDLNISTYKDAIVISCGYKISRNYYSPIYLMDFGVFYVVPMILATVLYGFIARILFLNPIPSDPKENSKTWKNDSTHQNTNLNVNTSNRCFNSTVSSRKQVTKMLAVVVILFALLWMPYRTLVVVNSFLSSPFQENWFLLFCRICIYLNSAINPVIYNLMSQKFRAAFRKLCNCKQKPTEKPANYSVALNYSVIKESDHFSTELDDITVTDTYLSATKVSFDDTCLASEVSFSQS
How it was run: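 Compounds are added by online pintool to dye-loaded TRHR cells while fluorescence is recorded every second. A rise in calcium signal during the agonist read marks activation; a later 10 nM TRH addition (EC20) serves the separate enhancer mode.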

[16] = molecular target: Galactokinase (Homo sapiens) (UniProt P51570); test: qHTS Validation Assay for Inhibitors of Human Galactokinase (GALK) (AID 493189); further: 0% is about no effect
Chain of Galactokinase (Homo sapiens) (P51570 whole entry, looked up): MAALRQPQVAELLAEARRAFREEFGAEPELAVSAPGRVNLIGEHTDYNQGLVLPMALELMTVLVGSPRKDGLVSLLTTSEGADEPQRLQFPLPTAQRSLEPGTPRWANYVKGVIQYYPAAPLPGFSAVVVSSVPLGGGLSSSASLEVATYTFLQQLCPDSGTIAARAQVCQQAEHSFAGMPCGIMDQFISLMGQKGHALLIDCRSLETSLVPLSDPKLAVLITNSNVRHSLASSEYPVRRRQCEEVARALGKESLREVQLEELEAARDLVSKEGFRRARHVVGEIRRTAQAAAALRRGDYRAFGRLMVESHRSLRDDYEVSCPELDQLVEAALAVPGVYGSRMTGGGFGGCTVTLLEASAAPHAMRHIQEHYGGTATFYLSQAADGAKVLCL
How it was run: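 5 nM GALK / 100 uM galactose / 35 uM ATP, 20 mM HEPES pH8.0, 5 mM MgCl2, 60 mM NaCl, 1 mM DTT, 0.01% BSA (final). RT 1 h; Kinase-Glo Plus luminescence.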

[17] = Validation screen for small molecules that induce DNA re-replication in SW480 colon adenocarcinoma cells (AID 504364); further: 0% is about no effect
How it was run: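 Image-based qHTS: compounds were incubated with SW480 cells for 48 hr, nuclei stained with Hoechst, and per-nucleus fluorescence intensity scanned to flag cells with excess DNA content.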

[18] = molecular target: Voltage-gated inwardly rectifying potassium channel KCNH2 (Homo sapiens) (UniProt Q12809); test: qHTS Assay for Small Molecule Inhibitors of the Human hERG Channel Activity (AID 588834);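 further: top concentration of the series differs between compounds; on the % scale 0 is the no-effect control and ±100 the full control effect; lower thallium flux fluorescence means stronger hERG block; nearly all actives have a fitted effect of over 50% in size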
Chain of Voltage-gated inwardly rectifying potassium channel KCNH2 (Homo sapiens) (Q12809 whole entry, looked up): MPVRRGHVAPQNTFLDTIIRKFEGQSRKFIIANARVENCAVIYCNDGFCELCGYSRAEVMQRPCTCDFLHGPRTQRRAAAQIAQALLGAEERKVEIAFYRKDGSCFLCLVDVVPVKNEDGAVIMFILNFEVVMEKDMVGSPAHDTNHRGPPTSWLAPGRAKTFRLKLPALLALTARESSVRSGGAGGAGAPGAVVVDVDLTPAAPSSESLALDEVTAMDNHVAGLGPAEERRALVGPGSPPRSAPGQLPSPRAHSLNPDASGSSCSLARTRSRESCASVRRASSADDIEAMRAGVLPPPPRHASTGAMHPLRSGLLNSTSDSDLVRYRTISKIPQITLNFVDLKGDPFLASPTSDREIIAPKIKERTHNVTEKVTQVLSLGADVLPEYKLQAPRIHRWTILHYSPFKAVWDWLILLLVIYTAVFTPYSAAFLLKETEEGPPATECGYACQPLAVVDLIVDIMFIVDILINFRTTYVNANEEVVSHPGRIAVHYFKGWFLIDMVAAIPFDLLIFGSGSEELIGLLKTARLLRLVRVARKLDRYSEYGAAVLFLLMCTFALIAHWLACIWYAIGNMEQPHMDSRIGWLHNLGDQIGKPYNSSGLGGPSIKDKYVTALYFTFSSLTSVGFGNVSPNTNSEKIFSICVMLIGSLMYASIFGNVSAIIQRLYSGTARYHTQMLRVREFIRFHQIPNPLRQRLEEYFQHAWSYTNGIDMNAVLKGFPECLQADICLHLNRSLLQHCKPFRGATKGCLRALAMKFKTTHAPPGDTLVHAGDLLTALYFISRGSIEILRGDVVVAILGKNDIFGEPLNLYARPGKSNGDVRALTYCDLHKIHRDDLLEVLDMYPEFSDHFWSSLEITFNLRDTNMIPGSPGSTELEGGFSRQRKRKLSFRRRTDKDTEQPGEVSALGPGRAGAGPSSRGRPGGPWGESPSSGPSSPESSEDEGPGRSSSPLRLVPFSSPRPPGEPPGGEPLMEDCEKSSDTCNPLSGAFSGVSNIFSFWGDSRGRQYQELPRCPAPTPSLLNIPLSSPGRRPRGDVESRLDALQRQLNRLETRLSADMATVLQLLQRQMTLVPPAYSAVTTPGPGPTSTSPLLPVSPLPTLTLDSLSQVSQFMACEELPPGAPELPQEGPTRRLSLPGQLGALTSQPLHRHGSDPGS
How it was run: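 Step 1: BacMam hERG transduction of U2OS, 4 hrs RT. Step 2: overnight 37 °C, plate 2000 cells/well, 4 hr. Step 3: FluxOR load, compound 10 min, stimulate, read fluorescence.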

[19] = system: Zika virus NS2B-NS3 protease; test: Primary screen GU AMC qHTS for Zika virus inhibitors (AID 1347154);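 further: 0% = no-inhibitor control and -100% = no-enzyme control; nearly all actives have a fitted effect of over 70% in size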
How it was run: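 Fluorogenic AMC-substrate cleavage by noncovalent NS2B-NS3 protease complex (25 nM, pH 8.0 Tris buffer with Tween 20) followed for 15 minutes at room temperature (~20% conversion). Percent inhibition from ex340/em450 signal change, fitted by 4-parameter Hill equation.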

[20] = Primary qHTS for small molecule stabilizers of the endoplasmic reticulum resident proteome: Secreted ER Calcium Modulated Protein (SERCaMP) assay (AID 1508630); further: on the % scale 0 is the no-effect control and ±100 the full control effect
How it was run: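 The SH-SY5Y reporter protocol was run at 3 concentrations up to 38.3 uM (primary) or 11 concentrations (follow-up): 16 h compound, 100 nM thapsigargin for 4 h, then extracellular luciferase luminescence.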

CCCn1c(=O)c2[nH]c(-c3ccc(OCC(=O)Nc4ccc(C#N)cc4)cc3)nc2n(CCC)c1=O
inactive: Potency [1] | Potency [2] | Potency [3] | Potency [4] | Potency [5] | Potency [6] | Potency [7] | Potency [8] | Potency [9] | Potency [10] | Potency [11] | Potency [12] | Potency [13] | outcome [14] | activation [15] 0.938% | outcome [16] | outcome [17] | Potency [18] | Potency [19] | Potency [20]
